Assay [1] has as its target Nuclear receptor subfamily 1 group I member 2 (Homo sapiens) (UniProt O75469). Kind of assay: NVS_NR_hPXR: NovaScreen (NVS) Nuclear Receptor Binding Assay for human Pregnane X Receptor (PXR) (AID 2283365).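 Further: a drop in FRET signal versus DMSO baseline means the compound binds.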 Summed up:
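Binding was measured by time-resolved fluorescence resonance energy transfer after a 2 h exposure of extracted human PXR protein without cells. Compounds were first tested at 25 uM in duplicate, with concentration series for actives; DMSO defined baseline.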

For assay [2], the target named is Peroxisome proliferator-activated receptor gamma (Homo sapiens) (UniProt P37231). In words: NVS_NR_hPPARg: NovaScreen (NVS) Nuclear Receptor Binding Assay for human Peroxisome Proliferator-activated Receptor gamma (PPARg) (AID 2283370). A digest of the protocol: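 Fluorescence polarization measures competitive binding to extracted PPARg in a cell-free format. Reading is taken at 2 h; activity is signal loss relative to DMSO. Screening at 25 uM in duplicate preceded confirmatory dose series.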
Chain of Peroxisome proliferator-activated receptor gamma (Homo sapiens) (P37231 whole entry, looked up): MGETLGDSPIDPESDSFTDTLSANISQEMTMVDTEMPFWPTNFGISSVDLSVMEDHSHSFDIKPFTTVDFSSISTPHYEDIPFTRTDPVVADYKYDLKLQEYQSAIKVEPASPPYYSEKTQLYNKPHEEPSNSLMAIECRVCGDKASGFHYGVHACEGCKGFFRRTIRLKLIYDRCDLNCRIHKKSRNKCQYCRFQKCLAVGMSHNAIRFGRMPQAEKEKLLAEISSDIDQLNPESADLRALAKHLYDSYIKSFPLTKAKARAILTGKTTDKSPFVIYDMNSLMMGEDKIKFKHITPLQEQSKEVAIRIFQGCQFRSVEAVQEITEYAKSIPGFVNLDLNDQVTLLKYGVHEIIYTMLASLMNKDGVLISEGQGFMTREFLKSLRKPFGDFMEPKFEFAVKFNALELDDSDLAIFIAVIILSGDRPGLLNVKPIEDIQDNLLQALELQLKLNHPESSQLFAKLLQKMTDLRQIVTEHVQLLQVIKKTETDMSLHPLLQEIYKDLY

Assay [3] deals with Estrogen receptor beta (Homo sapiens) (UniProt Q92731). In words: OT_ER_ERbERb_1440: Odyssey Thera (OT) 24-hour HEK293T Protein-Complementation Assay for Estrogen Receptor-beta/-beta Homodimer (AID 2283380).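 Further: scored as signal increase over DMSO baseline for both agonists and antagonists.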 Summed up:
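HEK293T cells stably expressing ER beta LBD (aa 310-547) homodimer fragment-complementation reporter, dosed 24 h. Cells formaldehyde-fixed, Draq5-stained; gain in nuclear (agonist) or nuclear plus cytoplasmic (antagonist) fluorescence versus DMSO read by laser scanning cytometry.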

The target in assay [4] is Retinoic acid receptor RXR-alpha (Homo sapiens) (UniProt P19793). In words: OT_NURR1_NURR1RXRa_0480: Odyssey Thera (OT) 8-hour HEK293T Protein Complementation Assay for Nurr1/retinoid X receptor (RXR) (AID 2283385). Summed up: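 Gain in fluorescent complementation signal over DMSO, measured 8 hours after chemical dosing of human kidney HEK293T cells, indicated enhanced Nurr1–RXRα association.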

The target in assay [5] is human Norepinephrine Transporter (NET), SLC6A2 (gene 6530) (UniProt P23975). In words: NVS_TR_hNET: NovaScreen (NVS) Transporter Assay for human Norepinephrine Transporter (NET) (AID 2283377).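 Further: cell-free membrane protein extracted from CHO cells expressing human NET; displacement of radioligand from human NET seen as loss of scintillation signal.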 A digest of the protocol: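 CHO cell extracts expressing the transporter; tritiated or iodinated tracer displaced competitively; filtration plus scintillation readout at 1 h. Single-point duplicates at 25 uM, concentration series for follow-up; activity = signal drop relative to DMSO.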
Chain of human Norepinephrine Transporter (NET), SLC6A2 (gene 6530) (P23975 whole entry, looked up): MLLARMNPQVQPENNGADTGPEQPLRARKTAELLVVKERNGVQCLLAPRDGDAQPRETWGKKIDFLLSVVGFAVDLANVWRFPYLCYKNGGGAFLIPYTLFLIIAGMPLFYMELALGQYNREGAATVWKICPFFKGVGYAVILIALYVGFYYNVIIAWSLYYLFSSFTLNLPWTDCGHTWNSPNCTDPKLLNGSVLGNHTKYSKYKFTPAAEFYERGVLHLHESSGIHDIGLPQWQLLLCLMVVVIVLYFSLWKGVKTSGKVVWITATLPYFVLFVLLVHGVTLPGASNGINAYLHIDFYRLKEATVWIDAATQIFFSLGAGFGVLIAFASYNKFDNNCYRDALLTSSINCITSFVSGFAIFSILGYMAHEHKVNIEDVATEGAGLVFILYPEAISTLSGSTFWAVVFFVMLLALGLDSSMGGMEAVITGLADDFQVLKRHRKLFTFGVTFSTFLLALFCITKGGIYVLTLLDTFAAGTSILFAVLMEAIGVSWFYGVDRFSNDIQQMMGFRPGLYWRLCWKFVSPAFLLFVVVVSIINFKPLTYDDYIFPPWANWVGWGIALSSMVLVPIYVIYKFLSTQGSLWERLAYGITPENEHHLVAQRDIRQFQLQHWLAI

Assay [6] concerns the target mouse Estrogen Receptor alpha (Era), Esr1 (gene 13982) (UniProt P19785). In words: NVS_NR_mERa: NovaScreen (NVS) Nuclear Receptor Binding Assay for mouse Estrogen Receptor alpha (Era) (AID 2283378).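 Further: hit means loss of bound radioligand signal relative to DMSO.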 Summed up: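 Test chemicals competed against a specific radioligand for binding to cell-free mouse Era. Duplicate wells at 25 uM were read 18 hours later by filter-based radiodetection, with loss of signal against DMSO scored as activity.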

The target of assay [7] is Estrogen receptor (Homo sapiens) (UniProt P03372). In words: OT_ERa_GFPERaERE_0480: Odyssey Thera (OT) 8-hour HeLa Transcription Induction Assay for Estrogen Receptor (AID 2283381; active means hit-call score of the fitted dose curve at least 0.9, where 1 is the maximum; inactive means score below 0.9). A digest of the protocol:
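An 8 h HeLa transcription-induction format with a GFP reporter under ERE control, read by fluorescence microscopy; single endpoint fitted positively with DMSO as baseline.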

Assay [8] has the same target. In words: OT_ERa_GFPERaERE_0120: Odyssey Thera (OT) 2-hour HeLa Transcription Induction Assay for Estrogen Receptor (AID 2283382). A digest of the protocol: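 Two-hour compound treatment of HeLa cells preceded microscopy imaging of an inducible fluorescent reporter. Image-based quantification gave one endpoint, analysed for signal increase relative to DMSO controls.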

The target of assay [9] is Bile acid receptor (Homo sapiens) (UniProt Q96RI1). In words: OT_FXR_FXRSRC1_0480: Odyssey Thera (OT) 8-hour HEK293T Protein-Complementation Assay for Farnesoid X receptor/SRC-1 Co-activator (AID 2283383). Summed up:
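Readings were taken 8 h after dosing HEK293T cells in a split-reporter complementation format pairing FXR with SRC-1. Increased fluorescence relative to DMSO-treated wells defined activity.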

For assay [10] the target is unchanged. In words: OT_FXR_FXRSRC1_1440: Odyssey Thera (OT) 24-hour HEK293T Protein-Complementation Assay for Farnesoid X receptor/SRC-1 Co-activator (AID 2283384). A digest of the protocol: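 Single endpoint, analysed for increased fluorescence against DMSO controls. HEK293T cells carrying FXR and SRC-1 linked to complementary reporter halves were exposed to chemicals for 24 h before reading.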

For assay [11], the target named is Glucocorticoid receptor (Homo sapiens) (UniProt P04150). In words: NVS_NR_hGR: NovaScreen (NVS) Nuclear Receptor Binding Assay for human Glucocorticoid Receptor (GR) (AID 2283363).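 On AC50: activity is loss of specific radioligand binding signal relative to DMSO.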 Summed up: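 Filter scintillation readout of tritiated/iodinated radioligand displaced by test chemical; cell-free extracted protein; 16 h. DMSO = negative control/baseline. Duplicate single-point 25 uM screen, then concentration-response on actives.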
Chain of Glucocorticoid receptor (Homo sapiens) (P04150 whole entry, looked up): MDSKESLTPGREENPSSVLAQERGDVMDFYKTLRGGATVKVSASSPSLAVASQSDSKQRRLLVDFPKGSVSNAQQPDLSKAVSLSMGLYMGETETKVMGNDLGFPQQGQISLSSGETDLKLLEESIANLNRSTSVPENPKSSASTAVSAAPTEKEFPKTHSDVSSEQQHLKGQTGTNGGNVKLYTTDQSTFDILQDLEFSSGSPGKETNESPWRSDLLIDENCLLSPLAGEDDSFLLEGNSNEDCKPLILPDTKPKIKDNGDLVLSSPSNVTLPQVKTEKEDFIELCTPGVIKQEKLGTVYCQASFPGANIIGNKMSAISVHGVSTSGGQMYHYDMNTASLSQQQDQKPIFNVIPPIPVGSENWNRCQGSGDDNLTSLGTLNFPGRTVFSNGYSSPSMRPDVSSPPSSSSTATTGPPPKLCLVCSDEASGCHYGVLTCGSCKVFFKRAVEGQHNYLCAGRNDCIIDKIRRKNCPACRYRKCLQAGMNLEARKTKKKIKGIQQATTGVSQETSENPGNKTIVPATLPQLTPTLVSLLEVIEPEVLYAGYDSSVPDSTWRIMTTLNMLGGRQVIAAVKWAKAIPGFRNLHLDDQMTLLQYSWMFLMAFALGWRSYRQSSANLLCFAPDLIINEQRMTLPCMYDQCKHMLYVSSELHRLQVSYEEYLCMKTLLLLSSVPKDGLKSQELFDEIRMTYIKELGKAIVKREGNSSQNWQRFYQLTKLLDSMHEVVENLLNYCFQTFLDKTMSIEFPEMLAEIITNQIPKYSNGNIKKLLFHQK

Assay [12] has as its target rat Androgen Receptor (AR), Ar (gene 24208) (UniProt P15207). In words: NVS_NR_rAR: NovaScreen (NVS) Nuclear Receptor Binding Assay for rat Androgen Receptor (AR) (AID 2283366). Summed up: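 Actives from a duplicate single-concentration (25 uM) primary run went on to concentration series. Displacement of radioligand was counted by filtration and scintillation, 18 h post-dose, using prostate extracts from testosterone-pretreated rats, with DMSO as baseline.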

Assay [13] concerns the target Agonist Androgen Response Element (ARE), AR (gene 367) (UniProt P10275). In words: OT_AR_ARELUC_AG_1440: Odyssey Thera (OT) 24-hour CHO-K1 Luciferase Assay for Agonist Androgen Response Element (ARE) (AID 2283379). A digest of the protocol: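 Gain-of-signal reporter endpoint: cells (CHO-K1, hamster) are treated 24 h, luciferin/ATP reagent added, and luminescence compared with DMSO baseline.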

The target of assay [14] is human Dopamine Transporter (DAT), SLC6A3 (gene 6531) (UniProt Q01959). In words: NVS_TR_hDAT: NovaScreen (NVS) Transporter Assay for human Dopamine Transporter (DAT) (AID 2283374).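 Further: activity means loss of bound radioligand signal relative to DMSO.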 A digest of the protocol:
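hDAT membranes + tritiated/iodinated radioligand, competitive displacement; 1 h; filter scintillation readout. Single conc 25 uM (duplicate), then conc-response for actives. DMSO = negative control.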

The target of assay [15] is guinea pig Sigma Receptor, Non-selective Binding, SIGMAR1 (gene 100135589) (UniProt Q60492). Kind of assay: NVS_OR_gSIGMA_NonSelective: NovaScreen (NVS) Nuclear Receptor Binding Assay for guinea pig Sigma Receptor, Non-selective Binding (AID 2283367). Summed up: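 Membranes from guinea pig brain incubated with radioligand and test chemical for 1 h, then filtered and scintillation-counted. Duplicate primary testing at 25 uM, with concentration-series follow-up for actives.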

Assay [16] has as its target human Adenosine Transporter (Adot), SLC29A1 (gene 2030) (UniProt Q99808). Kind of assay: NVS_TR_hAdoT: NovaScreen (NVS) Transporter Assay for human Adenosine Transporter (Adot) (AID 2283368). Summed up:
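Binding displacement on U937 extracted protein, read 1 h post-dose by filtration and scintillation counting. Primary duplicate test at 25 uM, then singleton concentration series with 50 uM top; DMSO baseline.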

The test system of assay [17] is guinea pig Dopamine Transporter (DAT), gene 100714898. Kind of assay: NVS_TR_gDAT: NovaScreen (NVS) Transporter Assay for guinea pig Dopamine Transporter (DAT) (AID 2283369).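 Further: active compounds lower bound radioligand signal relative to DMSO.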 Summed up:
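Test chemicals were incubated 2 h with guinea pig striatal membranes and a radioligand; bound label was separated by filtration and counted. Screening ran at 25 uM, followed by concentration-response testing to a 50 uM maximum.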

The target of assay [18] is rat Serotonin Transporter (SERT), Slc6a4 (gene 25553) (UniProt P31652). Kind of assay: NVS_TR_rSERT: NovaScreen (NVS) Transporter Assay for rat Serotonin Transporter (SERT) (AID 2283375). A digest of the protocol:
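Steps: rat forebrain membranes dosed with chemical (25 uM duplicate primary; concentration series for actives); 1 h incubation; labelled ligand bound, filtered, counted by scintillation. Activity scored as signal loss vs DMSO.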

SMILES strings stand for the structures. “And” between values parts separate entries of the source, which are not always exact repeats. Equal values may be shown once. Inconclusive results are not listed. Some compounds were tested as several samples or in several runs, with calls that do not always agree. The source made the active and inactive calls. How the source made its calls, unless noted: active means hit-call score of the fitted dose curve at least 0.9, where 1 is the maximum; inconclusive means response in the unintended direction; inactive means score below 0.9.

Chain of rat Androgen Receptor (AR), Ar (gene 24208) (P15207 whole entry, looked up): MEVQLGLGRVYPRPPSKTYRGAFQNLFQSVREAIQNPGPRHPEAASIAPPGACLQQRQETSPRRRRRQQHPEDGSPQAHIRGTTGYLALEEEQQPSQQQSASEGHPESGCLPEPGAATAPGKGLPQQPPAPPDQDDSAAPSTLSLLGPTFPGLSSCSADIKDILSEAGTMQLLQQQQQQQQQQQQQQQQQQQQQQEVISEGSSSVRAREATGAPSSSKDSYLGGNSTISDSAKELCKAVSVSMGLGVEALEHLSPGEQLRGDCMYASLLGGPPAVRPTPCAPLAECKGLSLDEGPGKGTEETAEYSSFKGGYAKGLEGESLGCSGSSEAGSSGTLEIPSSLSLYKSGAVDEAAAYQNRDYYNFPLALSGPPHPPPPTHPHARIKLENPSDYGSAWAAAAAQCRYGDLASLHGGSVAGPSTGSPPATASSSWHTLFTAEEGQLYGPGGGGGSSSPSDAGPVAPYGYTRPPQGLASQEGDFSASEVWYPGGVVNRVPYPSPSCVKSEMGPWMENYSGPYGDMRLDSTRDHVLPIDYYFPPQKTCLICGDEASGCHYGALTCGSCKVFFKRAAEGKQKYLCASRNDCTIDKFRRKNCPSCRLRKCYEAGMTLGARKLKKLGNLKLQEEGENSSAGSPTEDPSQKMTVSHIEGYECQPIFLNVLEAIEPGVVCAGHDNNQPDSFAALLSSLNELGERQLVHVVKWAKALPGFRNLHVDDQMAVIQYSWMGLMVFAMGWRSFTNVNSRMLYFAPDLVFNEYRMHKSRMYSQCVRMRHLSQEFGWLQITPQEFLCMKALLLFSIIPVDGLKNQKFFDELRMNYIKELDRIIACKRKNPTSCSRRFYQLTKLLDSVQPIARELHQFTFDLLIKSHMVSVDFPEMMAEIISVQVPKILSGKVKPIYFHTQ
Chain of human Dopamine Transporter (DAT), SLC6A3 (gene 6531) (Q01959 whole entry, looked up): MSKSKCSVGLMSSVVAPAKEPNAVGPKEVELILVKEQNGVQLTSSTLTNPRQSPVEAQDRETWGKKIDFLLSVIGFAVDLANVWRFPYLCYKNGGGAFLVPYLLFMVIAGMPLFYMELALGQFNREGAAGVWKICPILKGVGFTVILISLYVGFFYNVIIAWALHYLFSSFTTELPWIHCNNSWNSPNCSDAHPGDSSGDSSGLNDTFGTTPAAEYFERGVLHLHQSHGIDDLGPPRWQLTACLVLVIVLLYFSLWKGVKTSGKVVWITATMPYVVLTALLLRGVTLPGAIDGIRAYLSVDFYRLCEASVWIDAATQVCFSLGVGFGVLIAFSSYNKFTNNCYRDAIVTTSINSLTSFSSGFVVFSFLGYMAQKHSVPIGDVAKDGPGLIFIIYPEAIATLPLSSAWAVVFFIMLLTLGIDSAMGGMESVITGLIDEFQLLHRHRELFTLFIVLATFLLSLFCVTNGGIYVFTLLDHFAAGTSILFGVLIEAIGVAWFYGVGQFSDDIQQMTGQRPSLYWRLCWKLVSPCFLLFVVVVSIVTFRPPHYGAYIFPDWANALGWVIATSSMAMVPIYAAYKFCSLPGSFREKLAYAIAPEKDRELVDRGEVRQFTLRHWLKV
Chain of mouse Estrogen Receptor alpha (Era), Esr1 (gene 13982) (P19785 whole entry, looked up): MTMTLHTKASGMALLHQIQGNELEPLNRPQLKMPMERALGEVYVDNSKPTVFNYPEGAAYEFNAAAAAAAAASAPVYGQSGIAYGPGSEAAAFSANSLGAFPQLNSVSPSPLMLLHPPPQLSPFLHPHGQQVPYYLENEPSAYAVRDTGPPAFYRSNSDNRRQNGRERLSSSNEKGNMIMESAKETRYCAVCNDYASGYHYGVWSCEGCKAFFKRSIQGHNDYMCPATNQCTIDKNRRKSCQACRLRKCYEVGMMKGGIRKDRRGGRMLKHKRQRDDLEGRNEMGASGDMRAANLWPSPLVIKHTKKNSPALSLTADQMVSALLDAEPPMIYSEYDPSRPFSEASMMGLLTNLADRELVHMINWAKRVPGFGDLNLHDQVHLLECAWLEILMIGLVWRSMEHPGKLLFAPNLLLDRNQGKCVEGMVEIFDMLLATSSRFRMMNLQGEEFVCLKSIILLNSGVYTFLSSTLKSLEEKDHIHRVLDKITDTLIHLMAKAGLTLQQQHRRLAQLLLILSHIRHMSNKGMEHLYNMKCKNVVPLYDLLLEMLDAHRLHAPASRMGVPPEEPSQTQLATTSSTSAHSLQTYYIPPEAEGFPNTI
Chain of Estrogen receptor (Homo sapiens) (P03372 whole entry, looked up): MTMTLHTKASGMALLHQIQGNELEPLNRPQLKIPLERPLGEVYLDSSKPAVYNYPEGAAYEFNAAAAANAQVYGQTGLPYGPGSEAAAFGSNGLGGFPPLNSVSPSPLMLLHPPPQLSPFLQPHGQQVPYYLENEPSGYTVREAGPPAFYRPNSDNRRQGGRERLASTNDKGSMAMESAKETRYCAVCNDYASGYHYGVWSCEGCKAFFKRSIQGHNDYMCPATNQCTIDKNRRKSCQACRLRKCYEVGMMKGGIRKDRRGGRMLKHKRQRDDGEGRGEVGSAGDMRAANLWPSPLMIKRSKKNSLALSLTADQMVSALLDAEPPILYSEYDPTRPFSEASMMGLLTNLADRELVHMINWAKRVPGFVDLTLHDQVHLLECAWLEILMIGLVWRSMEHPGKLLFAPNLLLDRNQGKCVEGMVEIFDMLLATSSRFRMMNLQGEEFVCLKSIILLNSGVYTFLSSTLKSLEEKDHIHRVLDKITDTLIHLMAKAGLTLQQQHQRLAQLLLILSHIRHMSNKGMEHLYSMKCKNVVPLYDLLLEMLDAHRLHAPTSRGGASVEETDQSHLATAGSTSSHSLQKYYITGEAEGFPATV
Chain of Nuclear receptor subfamily 1 group I member 2 (Homo sapiens) (O75469 whole entry, looked up): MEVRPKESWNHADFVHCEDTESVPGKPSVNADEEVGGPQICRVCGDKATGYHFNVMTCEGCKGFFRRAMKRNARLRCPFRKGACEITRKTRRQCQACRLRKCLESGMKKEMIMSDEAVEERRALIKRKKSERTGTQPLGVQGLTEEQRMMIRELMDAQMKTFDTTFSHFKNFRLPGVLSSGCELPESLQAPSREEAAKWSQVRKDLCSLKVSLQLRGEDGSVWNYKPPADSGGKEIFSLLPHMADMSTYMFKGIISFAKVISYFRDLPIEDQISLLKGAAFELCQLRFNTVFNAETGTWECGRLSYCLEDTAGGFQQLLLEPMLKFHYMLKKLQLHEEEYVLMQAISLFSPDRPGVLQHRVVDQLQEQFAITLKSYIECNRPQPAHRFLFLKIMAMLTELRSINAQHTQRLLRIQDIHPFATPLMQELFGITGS

For `C#C[C@]1(O)CC[C@H]2[C@@H]3CCC4=CC(=O)CC[C@@H]4[C@H]3CC[C@@]21C`, the outcome in [1], in assay [2], in assay [3] and in assay [4] was inactive. Further, the AC50 – broadly, the concentration at which the activity in the assay is half-maximal – in [3] was 29.3 µM (active) and 30.3 µM (active) and 22.2 µM (active).
In the case of `c1ccc2cc3c(ccc4ccccc43)cc2c1`, the result in [1], in assay [2], in assay [6], in assay [7], in assay [8] and in [9] was inactive. Also, the molecule was called inactive in assay [10] and in [4]. In addition, the figures for the AC50 in assay [5] and in assay [8] were 14.7 µM (active) and 59.4 µM (active), respectively.
`O=C(O)c1ccccc1C(c1ccc(O)cc1)c1ccc(O)cc1`: the AC50 is 10.2 µM (active) in [11]; 7.92 µM (active) and 7.1 µM (active) in assay [6]; 1.95 µM (active) in assay [13]. Also, the result in assay [1], in assay [12], in [2], in assay [6], in [13] and in assay [3] was inactive. For the same molecule, the molecule was called inactive in assay [7], in [8] and in [4].
In the case of `CC(C)CCCCCCOC(=O)CCCCC(=O)OCCCCCCC(C)C`, the outcome in assay [11], in assay [14], in assay [7], in assay [8], in assay [9] and in assay [4] was inactive.
Consider `CCCOc1sc(C(=O)N2CCC(c3cc(CN)ccc3F)CC2)c(C)c1Br`, for which the AC50 in [11] is 15 µM (active); in assay [12] it was 13.6 µM (active); in assay [15], 1.27 µM (active); in assay [16] it was 18.8 µM (active); in [17], 14.4 µM (active); in [14] it was 1.19 µM (active). In addition, the AC50 in assay [18] was 23.2 µM (active); in assay [5], 4.18 µM (active); in [6], 5.52 µM (active). Further, the call in assay [2] was inactive.
As for `O=C1OC2(c3ccccc31)c1cc(Br)c(O)c(Br)c1Oc1c2cc(Br)c(O)c1Br`, in assay [11], the AC50 was 20.9 µM (active). Further, the molecule was classed as inactive in assay [6], in [3], in assay [7], in assay [8], in [9] and in assay [10]. In addition, the molecule was called inactive in assay [4].
Take `CC(C)(C)c1ccc(O)c(C(C)(C)C)c1`: the outcome in assay [17], in [3], in assay [7] and in [8] was inactive. Also, the AC50 in assay [14] is 6.72 µM (active).
Consider `O=C(O)Cc1cc(I)c(Oc2cc(I)c(O)c(I)c2)c(I)c1`, for which the AC50 was 5.56 µM (active) and 109 nM (active) in assay [11]; 43.8 nM (active) and 1.53 nM (active) and 9.65 µM (active) in [2]; 10.1 µM (active) in assay [5]; 44.5 µM (active) in assay [7]; 48.3 µM (active) in assay [8]; 11.6 µM (active) in assay [4]. Besides, the result in assay [16], in assay [17], in assay [6] and in [3] was inactive.
Consider `Cc1cc(C)c(O)c(C)c1`, for which the molecule was called inactive in assay [15], in assay [2], in [7], in assay [8], in assay [9] and in [10]. For the same molecule, the result in assay [4] was inactive.
